# Columns and labels:
# Details in all cases: concentration: 1 μM, replicates: in singlicate; n = 1
# [1] = system: PRKX
# [2] = system: PRP4
# [3] = system: T1, PYK2
# T1 construct: gene PTK2B
# [4] = system: QSK
# [5] = system: RAF1
# [6] = system: RET
# [7] = system: RIOK1
# [8] = system: RIOK2
# [9] = system: RIOK3
# [10] = system: RIPK1
# 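Also: KINOMEscan kinase panel screen.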
SMILES,%Inh [1] [%],%Inh [2] [%],%Inh [3] [%],%Inh [4] [%],%Inh [5] [%],%Inh [6] [%],%Inh [7] [%],%Inh [8] [%],%Inh [9] [%],%Inh [10] [%]
COc1cc2ncn(-c3cc(OCc4ccc(S(C)(=O)=O)cc4)c(C(N)=O)s3)c2cc1OC [GW869979],0,0,0,27,0,26,0,8,0,18
CCc1nc(-c2cccc(C)c2)c(-c2ccncc2)s1,0,26,0,0,22,0,12,8,12,0
COc1cc(Nc2nccc(N3CCC(NC(=O)C(C)c4ccc(Cl)cc4)C3)n2)cc(OC)c1OC (centres unmarked) [GSK1379757],5,23,10,2,10,7,58,0,54,20
CCC(=O)c1c(-c2ccccc2)c2cc(Cl)ccc2c(=O)n1Cc1cc(C(=O)NC2CC2)n(C)n1,0,0,0,0,40,0,0,17,10,0
COc1cc2ncn(-c3cc(OCCCc4ccccc4)c(C(N)=O)s3)c2cc1OC [GSK205189],3,0,5,0,0,0,26,0,12,0
Nc1nc(-c2ccccc2F)c(-c2ccnc3ccccc23)s1 [GW560459],4,33,0,0,8,0,40,52,25,0
O=C(NCc1cccs1)c1cc(C(=O)c2c(Cl)cccc2Cl)c[nH]1 [GW823670],0,0,0,0,0,2,5,0,0,0
CC(C)(C)c1ccc(C(=O)Nc2cn3cc(-c4ccccc4)ccc3n2)cc1,3,19,0,0,0,0,2,14,22,0
Cc1ccc(Oc2ccc(Nc3ncnc4cc[nH]c34)cc2C)cn1,2,46,9,13,5,8,100,0,24,0
Cl.c1ccc(Cn2cnc3cc(Nc4ncnc5ccccc45)ccc32)cc1 [GW272142],31,28,10,0,3,3,35,0,38,8
Nc1n[nH]c2nnc(-c3ccccc3)c(-c3ccccc3)c12 [GW554060],18,8,0,0,18,0,32,13,0,0
CN(C)c1cc(-c2ccc3c(N)n[nH]c3c2)nc(N)n1 [GSK2219329],18,6,0,5,0,0,48,0,38,0
Nc1nccc2scc(-c3ccc4c(c3)CCN4C(=O)Cc3ccccc3)c12 [GSK2576924],14,13,0,0,5,11,13,6,11,71
O=C(Nc1ccc2c(c1)OCO2)NC1CCN(c2ccnc(NCc3ccc(F)cc3)n2)CC1 [GSK1379859],3,0,0,0,3,21,33,0,30,17
COc1cc2ncn(-c3cc(OCc4ccncc4)c(C(N)=O)s3)c2cc1OC [GSK336313],7,20,0,0,7,4,31,6,12,46
O=C(Nc1n[nH]c2nc(-c3ccccc3)c(Br)cc12)C1CC1 [SB-708998],0,3,0,0,14,74,35,17,24,48
Cc1nn2c(=O)cc(N3CCOCC3)nc2n1Cc1cccc(Cl)c1Cl [GSK2342769],8,15,6,8,15,72,38,36,11,0
